aDG glyco act: alpha-DG glycosylation activation | hit rate 0.22% among 360,000 | activation, % at 10 µM | Pro5-aDG cells, alpha-DG glycosylation AlphaScreen (IIH6); 0% Pro5, 100% B10-LARGE cell signal | AID 624168;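 active means activation of at least 8% versus controls, or a plate z-score of at least 8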;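 further: Pro5 are CHO cells carrying HIG-tagged alpha-DG that lacks glycosylation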
FAS-TE inh: blocks the thioesterase domain of human fatty acid synthase; recombinant FAS-TE, OMFH fluorogenic substrate, fluorescence endpoint; AID 602261; P49327; inhibition, % at 15 µM; hit rate 0.67% among 360,000;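 active means compounds whose normalised, plate-corrected inhibition of enzyme fluorescence in the single-dose primary screen is 50% or more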;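 further: 0% = DMSO with enzyme and 100% = substrate without enzyme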
H9c2 protect: protects H9c2 cardiomyocytes from peroxide injury. AID 588492. H2O2 injury protection, ATPLite, 2 h. hit rate 0.63% among 360,000. protection from H2O2 cell death, % at 20 µM;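 active means compounds giving at least 50% protection of heart cells from peroxide-induced death in the single-dose screen, raw or plate-pattern-corrected value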;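 further: 0% = DMSO wells with peroxide and 100% = DMSO wells without peroxide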
CR mimetic SO: yeast age-related superoxide inhibition as caloric restriction mimetic; superoxide response (% of plate mean), % at 10 µM; AID 2690; S. cerevisiae aged cells, superoxide DHE fluorescence; stronger effect = lower value; hit rate 0.18% among 330,000;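 active means superoxide response under a set limit, about three screen SD below normal, cut at about 65% in these data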;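 further: yeast aged for seven days with compound at 30 °C before DHE staining; 100% = average MFI of all compound-treated wells on the plate with controls excluded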
Mot1-301 SUMO: blocks SUMOylation pathway, rescuing yeast Mot1-301 growth | S. cerevisiae Mot1-301 growth rescue, ATP luminescence, 38.5C; percent above DMSO median, 100 means doubled | growth rescue, % at 18.8 µM | hit rate 1% among 320,000 | AID 2716;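 active means every valid replicate shows activation above 250% relative to neutral control wells; inactive means the rest, any valid replicate at or below 250%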;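 further: OY570 slx delta 5 strain wells were the positive control but not used for scaling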
MPTP inh: inhibitors of mitochondrial permeability transition pore; isolated mouse mitochondria, Ca2+ swelling absorbance, 30 min; inhibition, % at 10 µM; hit rate 1.4% among 360,000; AID 602449;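 active means inhibition of 50% or more, scaled per plate between neutral and stimulator controls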;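 further: 0% = DMSO wells given calcium and 100% = 1 mM EGTA wells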
Yeast Mot1 SUMO: yeast SUMO pathway inhibition in dose response | 2,300 tested, under 10 active | AID 493004 | growth activity, percent, % at 42 µM | S. cerevisiae Mot1-301 galactose growth, ATP luminescence, 24 h; -100 = growth of slx-deleted rescue strain | shares compounds with Mot1-301 SUMO;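 active means Signal drops as the depositor expects, and the fitted half-maximal dose is no more than ten times the top valid tested dose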;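 further: more negative values mean stronger growth rescue toward the control strain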
Numbers without * were called inactive. Shown are actives, neighbours in structure and some others; about 3.8% of the full set was active somewhere.

What do the screens show for `O=C1N=C(N2CCOCC2)S/C1=C\c1cccnc1`?
aDG glyco act: -0.4; FAS-TE inh: -6.2; H9c2 protect: 5.4; CR mimetic SO: 103.5; Mot1-301 SUMO: 753.4*; MPTP inh: -0.8; Yeast Mot1 SUMO: 0.8

What do the screens show for `COC(=O)c1ccc(Cl)c(NC(=O)CN(c2ccc(OC)c(OC)c2)S(C)(=O)=O)c1`?
aDG glyco act: 0.0; FAS-TE inh: -2.4; H9c2 protect: -1.0; CR mimetic SO: 91.2; Mot1-301 SUMO: 562.5*; MPTP inh: -0.4; Yeast Mot1 SUMO: 0.5

What do the screens show for `COc1ccc(C(=O)N/C(=C\c2ccc(Cl)cc2)C(=O)NCCN2CCOCC2)cc1`?
aDG glyco act: 0.0; FAS-TE inh: 1.9; H9c2 protect: -0.5; MPTP inh: 0.1

How did Cc1cc(C)c2c(=O)n3c(nc2c1)C(Cc1ccc(O)cc1)NC(=O)c1cc2ccccc2cc1-3 (configuration not stated) do in these assays?
aDG glyco act: -0.6; FAS-TE inh: 30.1; H9c2 protect: -5.1; MPTP inh: -1.8

How did COCCNC(=O)c1cccc(OC2CCN(C(C)COc3ccccc3)CC2)c1 (configuration not stated) do in these assays?
aDG glyco act: -0.1; FAS-TE inh: -1.5; H9c2 protect: 4.9; CR mimetic SO: 112.2; Mot1-301 SUMO: -17.9; MPTP inh: 0.6

Results for O=C(CCNS(=O)(=O)c1cccc2nsnc12)NCCC1=CCCCC1 ?
aDG glyco act: 0.0; FAS-TE inh: -2.5; H9c2 protect: 15.9; CR mimetic SO: 106.0; Mot1-301 SUMO: 711.5*; MPTP inh: -0.2; Yeast Mot1 SUMO: 0.3

What do the screens show for `CCCCOc1ccc(C(=O)Nc2ccc(CN3CCOCC3)cc2)cc1`?
aDG glyco act: 1.1; FAS-TE inh: -2.9; H9c2 protect: -2.0; CR mimetic SO: 94.6; Mot1-301 SUMO: 361.7*; MPTP inh: 1.9; Yeast Mot1 SUMO: 0.3

Results for Cc1nc(CC(=O)N/N=C/c2ccc(OCC(=O)O)cc2)cs1 ?
aDG glyco act: 0.3; FAS-TE inh: -5.1; H9c2 protect: -2.6; CR mimetic SO: 103.4; Mot1-301 SUMO: 571.3*; MPTP inh: -2.4; Yeast Mot1 SUMO: -0.4

What do the screens show for `CN(C)C(=O)CCN1CCOCC1`?
aDG glyco act: 0.3; FAS-TE inh: -7.4; H9c2 protect: 4.7; CR mimetic SO: 79.4; Mot1-301 SUMO: 559.9*; MPTP inh: 0.2; Yeast Mot1 SUMO: -0.9

What do the screens show for `CC(C)=CC(=O)Nc1nc2ccc([N+](=O)[O-])cc2s1`?
aDG glyco act: -0.4; FAS-TE inh: 3.4; H9c2 protect: -6.4; MPTP inh: 6.5

What do the screens show for `C[C@@H]1NC(=O)[C@@]2(C)[C@@H](c3ccccc3)[C@H]3COc4ccc(Cl)cc4[C@@H]3N2C1=O`?
aDG glyco act: 0.3; FAS-TE inh: -8.7; H9c2 protect: 2.6; CR mimetic SO: 108.4; Mot1-301 SUMO: -6.0; MPTP inh: -0.5

Results for COc1cc(C(=O)NCCC2=CCCCC2)cc(OC)c1OC ?
aDG glyco act: -0.1; FAS-TE inh: -3.7; H9c2 protect: 0.0; CR mimetic SO: 100.8; Mot1-301 SUMO: 806.6*; MPTP inh: 0.3; Yeast Mot1 SUMO: -0.2

Results for O=C(CN1CCN(c2ccccc2O)CC1)Nc1ccc([N+](=O)[O-])cc1Br ?
aDG glyco act: -0.3; FAS-TE inh: 26.9; H9c2 protect: -1.1; CR mimetic SO: 97.2; Mot1-301 SUMO: -16.0; MPTP inh: 1.9

Results for O=C(CCN1C(=O)S/C(=C/c2ccccc2)C1=O)Nc1ccc(O)c(C(=O)O)c1 ?
aDG glyco act: -0.4; FAS-TE inh: 5.7; H9c2 protect: -3.0; CR mimetic SO: 92.1; Mot1-301 SUMO: 435.0*; MPTP inh: -0.6; Yeast Mot1 SUMO: 0.4

How did COCCCNC(=S)N1CCN(c2nc(-c3ccccc3)cs2)CC1 do in these assays?
aDG glyco act: 0.3; FAS-TE inh: 21.6; H9c2 protect: -1.6; CR mimetic SO: 108.3; Mot1-301 SUMO: 12.2; MPTP inh: 2.0

How did N#CC1=C(N)Nc2ncnn2C1c1ccccc1 (configuration not stated) do in these assays?
CR mimetic SO: 81.2; Mot1-301 SUMO: 121.0

Screening data as filed in PubChem BioAssay.
